Our source for the outcome and Potency values is PubChem BioAssay (Tox21).

The nature of test [1]: qHTS assay for small molecules that induce genotoxicity in human embryonic kidney cells expressing luciferase-tagged ATAD5 (AID 651632). Further: nearly all actives have a fitted effect of over 15% in size. The gist of the method: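 DMSO vehicle served as the control. HEK293T reporter cells, 16 hr at 37C, then 30 min Amplite at room temperature; ATAD5 induction is measured as luciferase activity.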
Test [2] can be described thus: qHTS assay for small molecule agonists of the p53 signaling pathway - cell viability (AID 651633; calls by dose curve;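 further: p53RE-bla HCT reporter cells with a stable beta-lactamase p53 reporter; series mostly up to about 83 µM; nearly all actives have a fitted effect of over 30% in size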). The gist of the method:
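p53RE-bla cells, seeded at 4,000 per well and rested 5 h at 37 C/5% CO2, received compounds in DMSO for 16 h at 37 C. CellTiter-Glo was then added, and luminescence was read after 30 min at room temperature to gauge cytotoxicity.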

Test [3] is described as follows: qHTS assay for small molecules that induce genotoxicity in human embryonic kidney cells expressing luciferase-tagged ATAD5 - cell viability (AID 651634; calls by dose curve; further: nearly all actives have a fitted effect of over 25% in size). The gist of the method:
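Here HEK293T cells with the ATAD5 luciferase reporter are incubated with test compounds for 15.5 hr, and cytotoxicity is then gauged by measuring protease activity in live cells using fluorescence.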
Background: qHTS replaces the single test concentration by a dilution series.

Test [4] is described as follows: qHTS assay for small molecule disruptors of the mitochondrial membrane potential - cell viability (AID 720634; calls by dose curve;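 further: human HepG2 liver cancer cells; series mostly up to about 83 µM; nearly all actives have a fitted effect of over 20% in size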). The gist of the method:
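Viability of HepG2 cells is scored from ATP content by luminescence; cells are exposed to compound for 1 hr at 37 C and 5% CO2, then dosed with m-MPI dye before the CellTiter-Glo reagent.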

The nature of test [5]: qHTS assay to test for compound auto fluorescence at 590 nm (red) in HepG2 cells (AID 720674). The gist of the method:
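Intrinsic compound fluorescence in the red window (Ex/Em 540/590 nm) is measured in attached HepG2 cells exposed for 1 hr, DMSO vehicle as baseline, benchmarked to Rose Bengal sodium.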

The nature of test [6]: qHTS assay to test for compound auto fluorescence at 535 nm (green) in HepG2 cells (AID 720675).
The nature of test [7]: qHTS assay to test for compound auto fluorescence at 460 nm (blue) in HEK293 cells (AID 720678). A digest of the protocol:
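HEK293 cells (2,000 per well, medium with 10% dialyzed FBS) attached for 4-5 hr at 37C, then received compound and stood overnight at 37C, 5% CO2. Blue fluorescence was read at Ex/Em 405/460 nm and expressed relative to triamterene.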

The nature of test [8]: qHTS assay to test for compound auto fluorescence at 590 nm (red) in HEK293 cells (AID 720679). The gist of the method: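 HEK293 cells (2,000/well, medium with 10% dialyzed FBS) attached for 4-5 hr at 37C, received 23 nL compound and were incubated overnight at 37C, 5% CO2. Red fluorescence was then read at 540/590nm Ex/Em, referenced to Rose Bengal sodium.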
Test [9] can be described thus: qHTS assay for small molecule disruptors of the mitochondrial membrane potential (AID 720635). Further: potency means the concentration at half of the fitted maximal effect. A digest of the protocol:
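HepG2 cells (2,000/well) attached overnight at 37C, then took compound for 1 hr at 37C, 5% CO2. Mito-MPS dye was added for 30 min; fluorescence was read at 490/535 nm (monomers) and 540/590 nm (aggregates).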

SMILES strings stand for the structures. Unmarked numbers belong to inactive results. Records with an inconclusive call do not appear. The source made the active and inactive calls. Unless noted, the call rests on the fitted dose curve; in most records, active means well fitted curve in the direction sought with a large enough effect in the repeat runs; inconclusive means weak or mixed curves; inactive means no such curve, though single readings can be large; an effect the other way counts as inactive or inconclusive.

`CC(=O)N(CC(O)CO)c1c(I)c(C(=O)NCC(O)CO)c(I)c(C(=O)NCC(O)CO)c1I` (stereo not drawn): the molecule was called inactive in [1], in test [2], in test [4], in test [5], in test [6] and in test [7]. Further, the result in test [8] was inactive. In addition, in test [3], the Potency entry was “inactive”.
On to `COc1cc2c3cc1Oc1cc(ccc1O)C[C@@H]1c4c(cc(OC)c(O)c4Oc4ccc(cc4)C[C@@H]3N(C)CC2)CC[N+]1(C)C`, for which the outcome in test [1], in test [2], in [4], in [5], in [6] and in test [7] was inactive. In test [8], the call was inactive. Moreover, the Potency result in [3] and in test [9] was “inactive” each time.
As to `Cc1cc(O)c2c(c1)C(=O)c1cccc(O)c1C2=O`, the molecule was classed as inactive in test [1], in test [2], in test [4], in [5], in [6] and in test [7]. Moreover, in [8], the molecule was called inactive. Further, the Potency result in test [3] is “inactive”. Further, the Potency in test [9] is 11.9 µM (active).
For `COc1ccc(/C=N/NC(=O)c2ccncc2)cc1OC`, the result in test [1], in test [2], in [4], in [5], in [7] and in test [8] was inactive. In addition, the Potency result in [3] and in test [9] was “inactive” in each case.
For the molecule `COC(/C=C(\C)CCC=C(C)C)OC`, the molecule was called inactive in test [1], in [2], in [4], in test [5], in [6] and in test [7]. In [8], the call was inactive. Also, the Potency entry in test [3] and in test [9] was “inactive” in each case.
`C=C(C)C(=O)OC1CC(C)CC(C)(C)C1` (stereo not drawn): the molecule was called inactive in test [1], in [2], in [4], in test [5], in [6] and in [7]. In addition, the outcome in test [8] was inactive. Further, the Potency result in [3] was “inactive”.
Consider `C=C(C)C(=O)OCCCCCCOC(=O)C(=C)C`, for which the outcome in test [1], in test [2], in [4], in test [5], in test [6] and in test [7] was inactive. For the same molecule, the call in test [8] was inactive. The Potency entry in [3] and in [9] was “inactive” each time.
On to `C[C@H]1O[C@H](O[C@H]2[C@H](O)[C@@H](O)[C@@H](O[C@H]3[C@H](O)[C@@H](O)[C@H](O)O[C@@H]3CO)O[C@@H]2CO)[C@H](O)[C@@H](O)[C@@H]1N[C@H]1C=C(CO)[C@@H](O)[C@H](O)[C@H]1O`, for which the molecule was classed as inactive in [1], in test [2], in test [4], in test [5], in test [6] and in test [7]. For the same molecule, the call in test [8] was inactive. Also, in [3], the Potency result was “inactive”.
Take `CC(C)COC(=O)COc1ccc(Cl)cc1Cl`: the molecule was called inactive in [1], in [2], in test [4], in [5], in test [6] and in [7]. Besides, the molecule was classed as inactive in test [8]. In test [3], the Potency result is “inactive”.
On to `CC(=O)OCC(=O)[C@@]1(O)[C@H](OC(C)=O)C[C@H]2[C@@H]3CCC4=CC(=O)C=C[C@]4(C)[C@@]3(F)[C@@H](O)C[C@@]21C`, for which the molecule was classed as inactive in [1], in test [2], in test [4], in test [5], in [6] and in [7]. In addition, the call in test [8] was inactive. For the same molecule, the Potency entry in test [3] is “inactive”.
As for `Cc1cc(C)cc([N+](=O)[O-])c1`, the outcome in test [1], in test [2], in test [4], in test [5], in test [6] and in test [7] was inactive. The result in [8] was inactive. Also, the Potency result in [3] and in [9] was “inactive” each time.
Take `CCNC(=O)NCCCOc1cccc(CN2CCCCC2)c1`: the outcome in test [1], in [2], in test [4], in test [5], in [6] and in test [7] was inactive. Besides, the call in test [8] was inactive. In [3], the Potency result was “inactive”.
As for `COC(OC)C(C)c1ccccc1` (stereo not drawn), the result in test [1], in [2], in [4], in [5], in test [6] and in test [7] was inactive. Moreover, the call in test [8] was inactive. The Potency result in test [3] and in test [9] was “inactive” each time.
Consider `CCCCCCCC/C=C\CCCCCCCC(=O)OC[C@@H](O)[C@H]1OC[C@H](O)[C@H]1O`, for which the molecule was classed as inactive in test [1], in [2], in [4], in [5], in [6] and in [7]. In addition, the result in test [8] was inactive. Moreover, the Potency entry in [3] and in test [9] was “inactive” throughout.
On to `CN(C1CCCCC1)S(=O)(=O)c1ccccc1N`, for which the result in [1], in [2], in [4], in test [5], in test [6] and in test [7] was inactive. The molecule was classed as inactive in test [8]. Moreover, the Potency entry in [3] is “inactive”.
Take `C=CCOc1c(Br)cc(Br)cc1Br`: the molecule was called inactive in test [1], in test [2], in [4], in test [5], in test [6] and in [7]. For the same molecule, the outcome in test [8] was inactive. For the same molecule, in test [3], the Potency result was “inactive”.
For the molecule `O=C(O)Cc1cccc(-c2cc(CCCCCCc3ccc(O[C@H]4O[C@H](CO)[C@@H](O)[C@H](O)[C@@H]4O)c(-c4cccc(CC(=O)O)c4)c3)ccc2O[C@H]2O[C@H](CO)[C@@H](O)[C@H](O)[C@@H]2O)c1`, the result in [1], in test [2], in [4], in test [5], in test [6] and in test [7] was inactive. Also, the molecule was called inactive in [8]. Besides, the Potency result in [3] was “inactive”.
In the case of `CCCCC[Si](OCC)(OCC)OCC`, the molecule was called inactive in test [1], in test [2], in test [4], in test [5], in test [6] and in test [7]. For the same molecule, the call in [8] was inactive. Further, the Potency result in test [3] was “inactive”. Moreover, the Potency in test [9] is 48.6 µM (active).
Turning to `CC(C)COC(=O)CCCCC(=O)OCC(C)C`, the outcome in test [1], in test [2], in test [4], in test [5], in [6] and in test [7] was inactive. In test [8], the call was inactive. For the same molecule, the Potency result in test [3] is “inactive”.
`CNCc1ccccc1`: the molecule was called inactive in test [1], in test [2], in test [4], in test [5], in test [6] and in test [7]. Further, the outcome in test [8] was inactive. Further, the Potency entry in test [3] is “inactive”.
